Screening data (PubChem)
uPA generation: cell surface uPA generation inhibition. cell surface uPA generation assay, qHTS. Potency, µM (highest dose often 38.3 µM), without a hit: at the top dose activity change, negative = inhibition, actives largely listed as inhibitors. hit rate 0.31% among 330,000. AID 540303; active = well fitted inhibition curve with a large enough effect; tested in mouse RAW 264.7 cells; also: potency is read from the fitted curve at half-maximal effect; % is scaled to controls: 0 for no effect and ±100 for the full control effect; nearly all actives have a fitted effect of over 55% in size
MBNL1-CUG inh: inhibitors of human MBNL1 binding to CUG repeat RNA; TR-FRET MBNL1-His/biotin-(CUG)12 binding, 665/545 ratio; Potency, µM (doses to about 57.5 µM), for inactives: at the highest dose activity change, negative = inhibition, actives largely listed as inhibitors; hit rate 0.036% among 280,000; AID 2675; active = well fitted inhibition curve with a large enough effect in the signal ratio, with a control signal flat, not every such curve was filed as active; the % refers to the signal ratio; also: potency is read from the fitted curve at half-maximal effect; % is scaled to controls: 0 for no effect and ±100 for the full control effect
Target sequence (Q9NR56 whole entry, looked up): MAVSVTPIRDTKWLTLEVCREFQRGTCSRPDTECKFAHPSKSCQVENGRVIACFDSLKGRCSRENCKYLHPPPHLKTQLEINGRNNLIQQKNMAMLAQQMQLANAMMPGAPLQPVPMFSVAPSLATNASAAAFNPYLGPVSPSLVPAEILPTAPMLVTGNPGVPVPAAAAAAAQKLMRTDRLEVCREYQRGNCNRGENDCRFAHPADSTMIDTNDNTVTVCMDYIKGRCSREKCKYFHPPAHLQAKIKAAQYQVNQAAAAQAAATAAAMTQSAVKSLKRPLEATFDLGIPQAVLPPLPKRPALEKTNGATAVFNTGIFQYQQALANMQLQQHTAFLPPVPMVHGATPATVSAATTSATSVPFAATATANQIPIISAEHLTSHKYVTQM
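TR-FRET between His-tagged MBNL1 and biotin-(CUG)12 RNA, detected with Tb anti-His antibody (0.055 ng/ul) and streptavidin-XL665 (5 nM), 60 min at room temperature. Compounds titrated 92 nM to 58 uM; 665/545 nm ratio normalized to buffer and complex controls.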
Akt phos inh: inhibitors of Akt phosphorylation. Neuro2A IGF-stimulated pAkt S473 HTRF, 20 min; active compounds read low. activity change, % for hits at 50 µM. hit rate 0.32% among 360,000. AID 651550; in the data active = activity change below about -80%; also: % is scaled to controls: 0 for no effect and ±100 for the full control effect
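Neuro2A cells in DMEM with 0.5% FBS, overnight at 37 deg C, given compound at single 50 µM final, then IGF (6 nM final) for 20 min at 37 deg C. Lysed; phospho-Akt Ser473 by HTRF after 24 h, 665/615 ratio.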
CCT modulator: changes cytosolic chaperonin activity. hit rate 0.3% among 360,000. activity change, % (concentration not given with the values), hits read low. purified chaperonin ATPase assay, HTRF ADP detection, 30 min; in the data active = activity change below about -30%; also: % is scaled to controls: 0 for no effect and ±100 for the full control effect
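First, chaperonin was dispensed at 40 nM or 20 nM final depending on batch activity. Next, compounds were pinned at 76 uM and ATP added at 10 uM. After 30 min at 37 °C, ADP detection reagents ran 30 min at ambient temperature.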
Mm-Cpn inhibitor: blocks the Methanococcus maripaludis chaperonin Mm-Cpn; purified Mm-Cpn ATPase, ADP Transcreener TR-FRET; Potency, µM (top dose mostly 76.9 µM), for inactives: at the highest dose activity, negative = inhibition, usual class: inhibitors; hit rate 0.031% among 330,000; AID 504842; also: potency is read from the fitted curve at half-maximal effect; % is scaled to controls: 0 for no effect and ±100 for the full control effect; nearly all actives have a fitted effect of over 80% in size
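25 nM Mm-CPN + cpd, 10 min 37°C; + 10 uM ATP, 30 min 37°C; buffer 30 mM Tris pH 7.4, 100 mM KCl, 5 mM MgCl2, 1 mM DTT; Transcreener ADP HTRF detection 30 min RT.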
Epigenetic derep: regulators of epigenetic silencing causing reporter derepression in mouse cells; murine LDR cells, GFP reporter derepression, 30 h; Potency, µM (series often up to 53.9 µM), for inactives: at the top dose GFP activation, actives largely listed as activators; hit rate 0.2% among 280,000; also: potency is read from the fitted curve at half-maximal effect; % of control where 0% means no effect; nearly all actives have a fitted effect of over 60% in size
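Reporter derepression read as number of fluorescent GFP-positive objects, 20-120 um in size, counted by laser-scanning cytometer. Mouse LDR line with an epigenetically silenced CMV-GFP locus; compound incubation 30 h, 37 C.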
MBNL1-CUG FRET: blocks human MBNL1 binding to CUG repeat RNA, TR-FRET validation. TR-FRET MBNL1-His / biotin-(CUG)12 binding, 60 min. Potency, µM (titrated, usually from 57.6 µM), without a hit: at the top dose activity change, negative = inhibition, usual class: inhibitors. hit rate 50% among 140. shares compounds with MBNL1-CUG inh
MBNL1-CUG Alpha: blocks MBNL1 binding to (CUG)12 RNA in AlphaScreen | Potency, µM (top dose mostly 57.7 µM), inactives show top-dose activity, negative = inhibition, most hits filed as inhibitors | AID 493205 | hit rate 30% among 140 | AlphaScreen MBNL1-His / biotin-(CUG)12 binding | shares compounds with MBNL1-CUG inh
MBNL1 HTRF CS: hit in HTRF counterscreen for MBNL1-poly(CUG) binding inhibitors | shares compounds with MBNL1-CUG inh | His-Menin/biotin-MLL peptide TR-FRET counterscreen | Potency, µM (titrated, usually from 57.6 µM), for the others: top-dose activity, negative = inhibition, actives largely listed as inhibitors | hit rate 20% among 120 | AID 651843
Active calls of the source: *. An excerpt weighted towards active compounds, which were near 0.97% of everything screened. Unless noted, calls follow the shape of the dose curve; as a rule, active = well fitted curve in the direction sought with a large enough effect; inconclusive = small, poorly fitted or top-dose-only effect, or another doubt; inactive = no such curve, though single readings can be large; an effect the other way counts as inactive or inconclusive.

COCCNC(=O)C(c1cccs1)N(C(=O)Cn1nnc2ccccc21)c1ccc(OC)cc1 (stereo not given) was read as uPA generation 0%, MBNL1-CUG inh 28µM*, Akt phos inh inactive, CCT modulator -2, Mm-Cpn inhibitor 2%, Epigenetic derep -1%, MBNL1-CUG FRET -4%, MBNL1-CUG Alpha -11% and MBNL1 HTRF CS 2%.
`Cc1ccc(-c2cc(-c3ccccc3C)[nH]n2)c(O)c1` gave uPA generation 12%, MBNL1-CUG inh 20µM*, Akt phos inh inactive, CCT modulator -4, Mm-Cpn inhibitor 4%, Epigenetic derep -1%, MBNL1-CUG FRET 5%, MBNL1-CUG Alpha 4% and MBNL1 HTRF CS -2%.
Screening O=C(O)C1Nc2c(O)cccc2C2C=CCC12 (stereo not given) returned uPA generation 0%, Akt phos inh inactive, CCT modulator -7, Mm-Cpn inhibitor -4%, Epigenetic derep 2%, MBNL1-CUG FRET 10µM*, MBNL1-CUG Alpha 2.1µM* and MBNL1 HTRF CS 5%.
For Cc1c(C(=O)NCc2cccc(C(F)(F)F)c2)sc(=O)n1Cc1ccc(C(=O)N(C)C)cc1 the results were Akt phos inh inactive and CCT modulator 0.
Screening COc1ccc(S(=O)(=O)N2CCCCC2)cc1NC(=O)C1CC1C (stereo not given) returned uPA generation -16%, Akt phos inh inactive, CCT modulator 1 and Mm-Cpn inhibitor -2%.
CCC(C)c1ccc(NC(=S)NCCn2cc(Br)cn2)cc1 (stereo not given) was read as uPA generation -3%, MBNL1-CUG inh -3%, Akt phos inh inactive, CCT modulator -3, Mm-Cpn inhibitor -1% and Epigenetic derep 0%.
For C/C(=N\NC(=O)c1nnn(-c2nonc2N)c1CN(C)c1ccccc1)c1ccc(O)cc1 the results were uPA generation 4%, MBNL1-CUG inh -10%, Akt phos inh inactive, CCT modulator -3 and Mm-Cpn inhibitor 5%.
